Source: PubChem BioAssay (NCI)
The panel holds about 83,000 compounds, 20% with a hit somewhere; the sample as a whole holds those more often.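 Single-dose data. Exposure time 48 hours. Values below 10 considered active.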 A number with no mark means an inactive call. The source made the active and inactive calls.

System: HCT-116 colon
Test: NCI-60 one-dose screen, 48 h (100 = growth as untreated, 0 = no growth, -100 = all killed)
Conditions: 10 µM unless noted

Row | SMILES | growth
1 | CC1(C)NCCC[C@]2(C)[C@H]3CC[C@@H]4[C@H]5[C@H](C(=O)/C=C/c6ccco6)CC[C@]5(CO)CC[C@@]4(C)[C@]3(C)CC[C@@H]12 | 33.7%
2 | CCCCCCNC(=O)Oc1ccc(/C(=C(\C)c2ccccc2)c2ccc(OCCCN(C)C)cc2)cc1 | 47.1%
3 | CN1CCN(CCNc2nccc(-c3c(-c4cccc(O)c4)nc4sccn34)n2)S1(=O)=O | 25.1%
4 | NC(=NCCCOc1ccc(F)cc1)Nc1ccc(Cl)cc1 | 16.5%
5 | Cc1cc(Cl)nc(N(CCNc2ccnc3cc(Cl)ccc23)Cc2ccccn2)n1 | 17.3%
6 | COc1ccc(-c2cnc3c(-c4cccc5cnccc45)cnn3c2)cc1 | -15% (active)
7 | CCOC(=O)c1cc(C#N)n2ccc3ccccc3c12 | 108%
8 | N#CC(C(=O)/C(=N/NC(=O)c1ccccc1O)C(C#N)c1ccccc1)c1ccccc1 (stereo not drawn) | 14.7%
9 | N#C/C(=C\c1cccc(C#N)c1)c1ccccc1 | 94.2%
10 | Cc1nc2ccc(Cl)cn2c1-c1nnc(SCc2ccc([N+](=O)[O-])cc2)o1 | 58.4%
11 | CCN(CC)CCn1c(=O)c2cc(OC)c(OC)cc2c2ccc3cc4c(cc3c21)OCO4 | 8.5% (active)
12 | COc1ccc2nc(-c3ccc(-c4noc(-c5cc(OC)c(OC)c(OC)c5)n4)cc3)[nH]c2c1 | 33%
13 | CC(C)(C)[Si](C)(C)OC1[C@@H](O[Si](C)(C)C(C)(C)C)[C@@H](CNC(=O)NC(=O)CCl)O[C@H]1n1cnc2c(NC(=O)Nc3ccccc3)ncnc21 (stereo partly drawn) | -99% (active)
